Compounds without any hit were thinned out: in the full panel of roughly 79,000, 15% have a hit. A number with no mark means an inactive call. Activity calls are given as the source filed them. Cut-off read from the data, not from the text of the source: active = growth inhibition above about 70%; inactive = the rest.
Tests used:
[1] = NCI Yeast Anticancer Drug Screen. Data for the rad50 strain (AID 155);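 note: 0% = growth of vehicle-only cultures of the same strain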; settings: S. cerevisiae rad50 strain growth inhibition, stronger effect = higher value
Summary of the method: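 Readout: growth inhibition relative to vehicle-treated cultures. Compound exposure was carried out in a genetically defined yeast strain deficient in DNA damage repair.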

[2] = NCI Yeast Anticancer Drug Screen. Data for the mec2-1 strain (AID 157); settings: S. cerevisiae mec2-1 strain, stronger effect = higher value
Summary of the method: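 Mutant yeast (mec2-1) grown with compound; growth inhibition relative to vehicle control reported.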

[3] = NCI Yeast Anticancer Drug Screen. Data for the sgs1 mgt1 strain (AID 161);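 note: 0% = growth of cultures given vehicle only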; settings: S. cerevisiae sgs1 mgt1 strain, stronger effect = higher value
Summary of the method: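 Compounds are added to genetically altered yeast, and growth is compared with cultures given vehicle alone to give percent inhibition.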

[4] = NCI Yeast Anticancer Drug Screen. Data for the cln2 rad14 strain (AID 165);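 note: 0% = growth equal to vehicle treated cultures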; settings: S. cerevisiae cln2 rad14 strain, stronger effect = higher value
Summary of the method: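 Readout is yeast growth inhibition versus vehicle-treated controls, using a strain with cln2 and rad14 alterations exposed to compound.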

[5] = NCI Yeast Anticancer Drug Screen. Data for the bub3 strain (AID 167); settings: S. cerevisiae bub3 mutant strain, stronger effect = higher value
Summary of the method: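 Readout: yeast growth inhibition, expressed relative to vehicle-only wells. The test organism is a mutant strain from a panel with lesions in DNA repair or checkpoint genes.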

[6] = NCI Yeast Anticancer Drug Screen. Data for the mlh1 rad18 strain (AID 175); settings: S. cerevisiae mlh1 rad18 strain growth inhibition, stronger effect = higher value
Summary of the method: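 Genetically defined yeast (DNA repair-deficient) exposed to compounds; growth inhibition determined relative to vehicle.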

[7] = at 5.0 µM (retest, dose inferred, filed as 0.5)
[8] = at 50.0 µM (retest, dose inferred, filed as 5.0)

SMILES	growth inhibition [1, 7]	growth inhibition [1, 8]	growth inhibition ([1]; at 50.0 µM)	growth inhibition [2, 7]	growth inhibition [2, 8]	growth inhibition ([2]; at 50.0 µM)	growth inhibition [3, 7]	growth inhibition [3, 8]	growth inhibition ([3]; at 50.0 µM)	growth inhibition [4, 7]	growth inhibition [4, 8]	growth inhibition ([4]; at 50.0 µM)	growth inhibition [5, 7]	growth inhibition [5, 8]	growth inhibition ([5]; at 50.0 µM)	growth inhibition [6, 7]	growth inhibition [6, 8]	growth inhibition ([6]; at 50.0 µM)
Cc1ccc(S(=O)(=O)N/N=C2/CCC3(O)CC2(C)CCC2[C@H]3CC2(C)C)cc1 (some centres undefined)	17%	72% (active)	66.7%	-7%	83% (active)	57.2%	1%	54%	70.2% (active)	13%	69%	83.8% (active)	2%	86% (active)	75% (active)	5%	88% (active)	70.7% (active)
O=C(Nc1cc(Cl)cc(Cl)c1)C(F)(F)F	27%	98% (active)	83.9% (active)	34%	100% (active)	87.5% (active)	37%	99% (active)	96.4% (active)	9%	99% (active)	92.4% (active)	96% (active)	99% (active)	85% (active)	59%	99% (active)	97.4% (active)
COc1nc2nc(SC(CC(=O)O)C(=O)c3ccc(Cl)cc3)[nH]c2c2ccccc12 (centres undefined)	1%	7%	10.1%	0%	1%	7.45%	2%	-18%	-3.85%	2%	-15%	-12.1%	-2%	-1%	-5.45%	-1%	–	32.9%
O=[N+]([O-])c1cccc(/C=N/Nc2ccc3ccccc3n2)c1O	30%	20%	98% (active)	1%	-23%	98.8% (active)	26%	24%	97.4% (active)	1%	3%	93.3% (active)	2%	7%	97.8% (active)	16%	14%	97.5% (active)
CCCNCCCC(C)Nc1cc(OC)cc2c(C)ccnc12 (centres undefined)	17%	73% (active)	66.4%	8%	48%	55.2%	20%	78% (active)	41.9%	2%	46%	27.1%	-6%	80% (active)	53.7%	11%	86% (active)	59.2%
CCCNCC/C=C/[Si](C)(C)C	-17%	99% (active)	98.7% (active)	-9%	99% (active)	96.5% (active)	-3%	99% (active)	97.6% (active)	4%	99% (active)	98.5% (active)	-2%	99% (active)	98.8% (active)	10%	99% (active)	98.8% (active)
CC(NCCO)c1ccc2ccccc2c1 (centres undefined)	0%	8%	2.15%	3%	-4%	-13.2%	-10%	-6%	2.3%	3%	-3%	30.7%	3%	-1%	-14.9%	-1%	8%	-3.8%
CC(CN(C)C)C(/C=C/c1ccccc1)=N\NC(=O)c1ccccc1 (centres undefined)	-14%	3%	3.15%	-7%	-7%	13.1%	-4%	3%	3.05%	-11%	-4%	3.15%	-3%	-11%	-18.4%	–	–	–
Clc1ccc(C2=CC(c3ccccc3)N3C(=N[C@H]4CCCC[C@@H]43)N2)cc1 (some centres undefined)	8%	6%	55.4%	4%	4%	54.2%	6%	17%	79.2% (active)	11%	33%	32.2%	14%	19%	84.8% (active)	6%	11%	91.8% (active)
O=C1C=CC2C(=O)c3ccccc3C(=O)C2=C1 (centres undefined)	21%	89% (active)	73.5% (active)	17%	76% (active)	63.5%	4%	72% (active)	56.9%	5%	71% (active)	66.7%	1%	55%	45.5%	4%	67%	69.2%
CN1C=Cc2ccccc2C1C(C1c2ccccc2C=CN1C)[N+](=O)[O-] (centres undefined)	0%	5%	-5.6%	8%	12%	-9.95%	-2%	56%	49%	2%	7%	2.65%	-4%	14%	15.8%	-11%	1%	-13.5%
CS(=O)(=O)n1c(C(O)c2ccccc2)nc2ccccc21 (centres undefined)	-4%	4%	8.95%	10%	-1%	17.8%	2%	8%	3.1%	-82%	-1%	27.8%	5%	38%	5.6%	0%	1%	14.2%
CCCCCC(C)NCCOC(=O)c1ccccc1 (centres undefined)	3%	78% (active)	50.8%	-13%	82% (active)	-10.7%	-8%	79% (active)	59.4%	0%	26%	67.2%	3%	84% (active)	75.5% (active)	18%	89% (active)	40.5%
Cc1ccc2[nH]c3cc4ccncc4cc3c2c1	-127%	95% (active)	48.5%	30%	95% (active)	98.6% (active)	-15%	94% (active)	3.7%	35%	96% (active)	96.7% (active)	47%	96% (active)	97.2% (active)	–	–	–
ClCc1ccc2ccc3ccc(CCl)nc3c2n1	31%	81% (active)	47.1%	67%	93% (active)	43%	65%	93% (active)	70.2% (active)	29%	81% (active)	27.8%	-7%	95% (active)	59%	–	–	–
Cc1cc(Cl)c(C(C)C)cc1O	17%	62%	53.2%	-4%	61%	48.2%	3%	55%	48.6%	2%	51%	45%	7%	55%	24.4%	8%	58%	63.4%
O=[N+]([O-])c1cccc2c(O)cccc12	3%	58%	59%	0%	35%	33.4%	-2%	31%	39.1%	-3%	30%	33.8%	-1%	65%	47.2%	–	–	–
O=C1C=CC(=O)C2C3C=CC(CC3)C12 (centres undefined)	8%	29%	47.1%	20%	36%	43.6%	10%	36%	70.1% (active)	14%	43%	78.2% (active)	0%	23%	92.5% (active)	11%	39%	84.6% (active)
NC(=S)N1N=C2c3ccccc3CC[C@H]2[C@@H]1c1cccs1	-52%	20%	59.6%	-4%	40%	34.4%	-26%	63%	80.6% (active)	0%	42%	43.1%	-11%	70% (active)	60.2%	–	–	–
O=NNc1ncc(Sc2ccccc2)nc1Sc1ccccc1	-14%	-8%	-0.45%	-11%	13%	-24.9%	-3%	20%	45.5%	3%	11%	15.5%	-13%	-11%	-9.1%	4%	12%	71.8% (active)

Source: PubChem BioAssay (NCI)
